For assay [1], the target named is Estrogen receptor (Homo sapiens) (UniProt P03372). The assay can be described thus: qHTS assay for small molecule agonists of estrogen receptor alpha signaling (AID 588514; calls by dose curve;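 further: 0% = vehicle only and 100% = reference agonist; nearly all actives have a fitted effect of over 70% in size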). In a few lines:
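Cells were plated at 5000/well, incubated 4 hrs at 37 C, dosed with compound titration series, incubated 18 hrs at 37 C, loaded with CCF4 dye for 2 hrs at RT, then fluorescence was read.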

Assay [2] deals with Peroxisome proliferator-activated receptor gamma (Homo sapiens) (UniProt P37231). The assay is described as follows: qHTS assay for small molecule agonists of peroxisome proliferator-activated receptor gamma signaling (AID 588536; active means well fitted curve in the direction sought with a large enough effect in the signal ratio, with a control signal flat, not every such curve was filed as active; the % refers to the signal ratio;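 further: 0% = DMSO basal wells and 100% = rosiglitazone at 2 µM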). A digest of the protocol: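 GeneBLAzer PPAR-gamma-UAS-bla HEK293 cells in 1% charcoal/dextran-treated FBS medium were treated 16 h at 37 C with compounds. Beta-lactamase activity was read by CCF4 ratio (460/530 nm). Response was normalized to 2 uM rosiglitazone (100%) and DMSO, then Hill-fitted for EC50 and efficacy.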
Sequence of Peroxisome proliferator-activated receptor gamma (Homo sapiens) (P37231 whole entry, looked up): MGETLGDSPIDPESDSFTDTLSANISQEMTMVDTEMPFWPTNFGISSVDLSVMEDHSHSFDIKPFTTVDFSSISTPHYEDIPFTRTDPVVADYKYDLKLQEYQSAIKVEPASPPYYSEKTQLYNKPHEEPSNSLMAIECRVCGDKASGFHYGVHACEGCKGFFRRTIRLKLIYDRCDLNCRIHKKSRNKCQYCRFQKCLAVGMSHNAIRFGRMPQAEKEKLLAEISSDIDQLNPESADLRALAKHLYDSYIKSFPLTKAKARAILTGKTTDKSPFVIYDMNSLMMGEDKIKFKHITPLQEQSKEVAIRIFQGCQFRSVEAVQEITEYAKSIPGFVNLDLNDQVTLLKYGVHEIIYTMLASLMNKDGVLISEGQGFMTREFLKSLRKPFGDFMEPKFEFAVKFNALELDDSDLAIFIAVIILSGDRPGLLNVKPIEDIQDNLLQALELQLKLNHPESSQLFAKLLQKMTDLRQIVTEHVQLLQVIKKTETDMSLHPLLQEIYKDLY

Assay [3] has as its target Retinoic acid receptor RXR-alpha (Homo sapiens) (UniProt P19793). The assay is described as follows: qHTS assay for small molecule agonists of retinoid X receptor alpha signaling (AID 588544; calls by dose curve;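 further: 0% = DMSO basal wells and 100% = reference agonist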).
Assay [4] has as its target Thyroid hormone receptor beta (Homo sapiens) (UniProt P10828). The assay can be described thus: qHTS assay for small molecule antagonists of thyroid hormone receptor beta signaling (AID 588547; active means well fitted inhibition curve with a large enough effect in the signal ratio, with a control signal flat, not every such curve was filed as active; the % refers to the signal ratio;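 further: cells stimulated with 0.4 nM T3 agonist during compound exposure; series mostly up to about 77 µM; on the % scale 0 is the no-effect control and ±100 the full control effect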). Particulars: TR-UAS-bla HEK293, beta-lactamase ratio, antagonist mode, 18 h. A digest of the protocol:
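Inhibition of T3-driven (0.4nM final) beta-lactamase reporter activity was measured over 0.59 nM to 92 uM compound after 18 h at 37 C. The cells were GripTite HEK293 TR-UAS-bla in charcoal/dextran-stripped serum, with CCF4 ratio read-out and IC50 from Hill fits.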

A short description of assay [5]: qHTS assay for environmental chemicals that activate the Aryl hydrocarbon Receptor (AhR) signaling pathway (AID 651777). Further: % of control where 0% means no effect; nearly all actives have a fitted effect of over 15% in size. The note with it: 1A2-DRE human hepatoma cells, luciferase, 24 h; activation: stronger effect = higher value. A digest of the protocol:
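Reporter gene assay: hepatoma cells with DRE/CYP1A2-luciferase, 24 hr compound incubation at 37 C, 5% CO2, luminescence after One-Glo (30 min, RT).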

Assay [6] concerns the target Peroxisome proliferator-activated receptor alpha (Homo sapiens) (UniProt Q07869). The assay is described as follows: qHTS assay for small molecule agonists of the peroxisome proliferator-activated receptor alpha (PPARalpha) signaling pathway (AID 651778). Further: % of control where 0% means no effect. The note with it: PathHunter PPARalpha complementation, chemiluminescence, 6 h; max response: stronger effect = higher value. In a few lines: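 Chemiluminescence from complemented enzyme reported PPARalpha activation in cells after 6 hr of compound treatment at 37 C. The detection reagent was incubated for 60 min at room temperature, and compounds were scored as agonists.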

Assay [7] is described as follows: qHTS assay for small molecule agonists of the antioxidant response element (ARE) signaling pathway measured by Nrf2-dependant transcriptional activity (AID 720636; active means well fitted curve in the direction sought with a large enough effect in the repeat runs; an effect the other way counts as inactive or inconclusive;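 further: HepG2 cells with an ARE-driven luciferase reporter; % of control where 0% means no effect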). A digest of the protocol:
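Nrf2-dependent transcription is measured in ARE-luc HepG2 cells: compound is applied for 16 hr at 37 C after a 6 hr attachment period, and luciferase activity is quantified by luminescence using ONE-Glo.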

A short description of assay [8]: qHTS assay for small molecule agonists of the antioxidant response element (ARE) signaling pathway measured by Nrf2-dependant transcriptional activity - cell viability counter screen (AID 720653; active means well fitted curve in the direction sought with a large enough effect in the repeat runs; an effect the other way counts as inactive or inconclusive; further: potency means the concentration at half of the fitted maximal effect; on max response: on the % scale 0 is the no-effect control and ±100 the full control effect). The note with it: ARE-bla HepG2 viability, CellTiter-Glo ATP luminescence, 16 h; max response: stronger effect = lower value. A digest of the protocol: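 Cytotoxicity counter screen: intracellular ATP quantified by CellTiter-Glo luminescence in the same ARE-bla HepG2 plates, after 16 h compound exposure and a 2 h beta-lactamase substrate step.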

A short description of assay [9]: qHTS assay for cell viability of HEK293 cells (AID 743288). Further: nearly all actives have a fitted effect of over 50% in size. Further: potency means the concentration at half of the fitted maximal effect. The note with it: ATP luminescence (CellTiter-Glo), 18 h; max response: stronger effect = lower value. A digest of the protocol:
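Environmental chemicals tested in qHTS format against parental HEK293 cells; 18 h treatment, 37 C; read-out ATP luminescence (CellTiter-Glo), 30 min RT development.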

Assay [10] can be described thus: qHTS assay for cell viability of the p53RE-bla HCT-116 cell line (AID 743292). Further: on the % scale 0 is the no-effect control and ±100 the full control effect; nearly all actives have a fitted effect of over 55% in size. A digest of the protocol:
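ATP-based luminescence, 16 h compound exposure at 37 C, p53RE-bla HCT-116 cells at 4,000/well.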

Assay [11] addresses Nuclear receptor subfamily 1 group I member 2 (Rattus norvegicus) (UniProt Q9R1A7). The assay can be described thus: qHTS assay for small molecule activators of the rat pregnane X receptor (rPXR) signaling pathway (AID 651751; call rule not given here; further: 0% is about no effect). Particulars: rPXR reporter cells, luciferase (One-Glo), 24 h.
Assay [12] has as its target Glucocorticoid receptor (Homo sapiens) (UniProt P04150). The assay can be described thus: qHTS assay for small molecule agonists of glucocorticoid receptor signaling (AID 588532; active means well fitted curve in the direction sought with a large enough effect in the signal ratio, with a control signal flat; the % refers to the signal ratio;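 further: 100% = dexamethasone at 0.1 µM and 0% = DMSO only wells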). Particulars: HeLa MMTV-bla, beta-lactamase ratio, agonist, 18 h; activation: stronger effect = higher value, percent of dexamethasone control, DMSO zero. In a few lines:
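Agonist-mode qHTS: GRE-driven beta-lactamase in HeLa cells exposed 18 h to titrated compounds (up to 92 uM), then CCF4 ratio read after 2 h at RT; Hill-fitted EC50, efficacy relative to 0.1 uM dexamethasone.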

Assay [13] has the same target. The assay can be described thus: qHTS assay for small molecule antagonists of glucocorticoid receptor signaling (AID 588533; active means well fitted inhibition curve with a large enough effect in the signal ratio, with a control signal flat, not every such curve was filed as active; the % refers to the signal ratio;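 further: cells stimulated with 2 nM dexamethasone as agonist; on the % scale 0 is the no-effect control and ±100 the full control effect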). In a few lines: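 Antagonist-mode qHTS: compound titrations added to GRE-bla HeLa cells, then dexamethasone 2 nM final; 18 h, 37 C. CCF4 FRET fluorescence normalized to dexamethasone and DMSO; IC50 from Hill fit.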
For assay [14], the target named is Peroxisome proliferator-activated receptor delta (Homo sapiens) (UniProt Q03181). The assay can be described thus: qHTS assay for small molecule agonists of peroxisome proliferator-activated receptor delta signaling (AID 588534; calls by dose curve;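 further: 0% = DMSO basal wells and 100% = positive control agonist at 10 µM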). In a few lines:
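Fluorescence from CCF4 substrate cleavage by beta-lactamase reporter, read 2 hrs at RT, measured agonist activity. Compounds were tested with 18 hrs exposure at 37 C. Concentration-response data fitted to Hill equation.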

Assay [15] concerns the target Thyroid hormone receptor beta (Homo sapiens) (UniProt P10828). The assay is described as follows: qHTS assay for small molecule agonists of thyroid hormone receptor beta signaling (AID 588545; calls by dose curve). In a few lines:
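In this cell-based screen, titrated compounds act on HEK 293 cells held in medium with 2% charcoal/dextran FBS, NEAA and pyruvate for 18 hrs at 37 C. Responses are expressed relative to T3 (10 nM) as 100% and basal DMSO as 0%.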

Assay [16] can be described thus: qHTS assay for small molecule antagonists of retinoid X receptor alpha signaling (AID 588546; active means well fitted inhibition curve with a large enough effect in the signal ratio, with a control signal flat, not every such curve was filed as active; the % refers to the signal ratio;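 further: cells stimulated with 9-cis-retinoic acid as agonist; on the % scale 0 is the no-effect control and ±100 the full control effect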). Particulars: HEK293T RXRa-UAS-bla, beta-lactamase ratio, antagonist mode; measured here: W530 green channel, cytotoxicity proxy. A digest of the protocol:
(§1)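 Beta-lactamase reporter inhibition, read as CCF4 fluorescence ratio (ex 405, em 460/530 nm) after 2 h at RT. HEK293T UAS-bla cells, 2500/well, were stimulated with 9-cis-RA at 500 or 100 nM final alongside test compound for 18 h at 37 C.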

Assay [17] concerns the target Retinoic acid receptor RXR-alpha (Homo sapiens) (UniProt P19793). The assay is described as above. Particulars: HEK293T RXRa-UAS-bla, beta-lactamase ratio, antagonist mode. In a few lines: as §1
Assay [18] is described as follows: qHTS assay for small molecule antagonists of peroxisome proliferator-activated receptor delta signaling (AID 588535; active means well fitted inhibition curve with a large enough effect in the signal ratio, with a control signal flat, not every such curve was filed as active; the % refers to the signal ratio;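 on max response: cells co-treated with a PPAR-delta agonist as stimulator during compound exposure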). The note with it: HEK293T PPARd-UAS-bla, beta-lactamase FRET ratio, 18 h; 460 nm channel. A digest of the protocol: (§2)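 HEK293T PPAR-delta-UAS-bla cells, 4000/well, 2% charcoal/dextran FBS; 5 h 37 C; cpd titration; 18 h 37 C; CCF4 2 h RT; FI 460/530 nm; Hill fit → IC50, efficacy.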

Assay [19] concerns the target Peroxisome proliferator-activated receptor delta (Homo sapiens) (UniProt Q03181). Described as above. In a few lines:
as §2

Assay [20] can be described thus: qHTS assay for small molecule activators of the p53 signaling pathway (AID 651743; active means well fitted activation curve with a large enough effect in the signal ratio, not every such curve was filed as active; the % refers to the signal ratio; further: series mostly up to about 92 µM; % of control where 0% means no effect). Particulars: HCT-116 p53RE-bla, beta-lactamase FRET ratio, 16 h; activation: stronger effect = higher value. A digest of the protocol:
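Read-out is fluorescence intensity from the LiveBLAzer B/G FRET substrate, added for 2 hours at room temperature after HCT-116 p53RE-bla cells had been incubated with compounds for 16 hours at 37 C.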

SMILES strings stand for the structures. Results filed as inconclusive are left out. Calls of active or inactive are those of the source. Unless noted, the call rests on the fitted dose curve; in most records, active means well fitted curve in the direction sought with a large enough effect; inconclusive means small, poorly fitted or top-dose-only effect, or another doubt; inactive means no such curve, though single readings can be large; an effect the other way counts as inactive or inconclusive.

Sequence of Thyroid hormone receptor beta (Homo sapiens) (P10828 whole entry, looked up): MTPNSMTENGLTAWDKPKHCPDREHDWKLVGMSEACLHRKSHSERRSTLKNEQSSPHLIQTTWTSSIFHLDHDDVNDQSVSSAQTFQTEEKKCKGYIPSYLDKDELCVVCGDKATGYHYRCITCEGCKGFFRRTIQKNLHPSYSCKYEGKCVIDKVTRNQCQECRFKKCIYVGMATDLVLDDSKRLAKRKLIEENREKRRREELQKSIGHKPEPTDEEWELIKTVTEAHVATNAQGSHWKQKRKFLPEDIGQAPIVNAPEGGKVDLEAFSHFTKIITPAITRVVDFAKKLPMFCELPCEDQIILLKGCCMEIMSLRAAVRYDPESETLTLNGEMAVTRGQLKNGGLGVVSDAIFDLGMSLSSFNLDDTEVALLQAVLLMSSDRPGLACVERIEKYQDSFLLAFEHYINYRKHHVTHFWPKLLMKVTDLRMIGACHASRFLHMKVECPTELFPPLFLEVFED
Sequence of Glucocorticoid receptor (Homo sapiens) (P04150 whole entry, looked up): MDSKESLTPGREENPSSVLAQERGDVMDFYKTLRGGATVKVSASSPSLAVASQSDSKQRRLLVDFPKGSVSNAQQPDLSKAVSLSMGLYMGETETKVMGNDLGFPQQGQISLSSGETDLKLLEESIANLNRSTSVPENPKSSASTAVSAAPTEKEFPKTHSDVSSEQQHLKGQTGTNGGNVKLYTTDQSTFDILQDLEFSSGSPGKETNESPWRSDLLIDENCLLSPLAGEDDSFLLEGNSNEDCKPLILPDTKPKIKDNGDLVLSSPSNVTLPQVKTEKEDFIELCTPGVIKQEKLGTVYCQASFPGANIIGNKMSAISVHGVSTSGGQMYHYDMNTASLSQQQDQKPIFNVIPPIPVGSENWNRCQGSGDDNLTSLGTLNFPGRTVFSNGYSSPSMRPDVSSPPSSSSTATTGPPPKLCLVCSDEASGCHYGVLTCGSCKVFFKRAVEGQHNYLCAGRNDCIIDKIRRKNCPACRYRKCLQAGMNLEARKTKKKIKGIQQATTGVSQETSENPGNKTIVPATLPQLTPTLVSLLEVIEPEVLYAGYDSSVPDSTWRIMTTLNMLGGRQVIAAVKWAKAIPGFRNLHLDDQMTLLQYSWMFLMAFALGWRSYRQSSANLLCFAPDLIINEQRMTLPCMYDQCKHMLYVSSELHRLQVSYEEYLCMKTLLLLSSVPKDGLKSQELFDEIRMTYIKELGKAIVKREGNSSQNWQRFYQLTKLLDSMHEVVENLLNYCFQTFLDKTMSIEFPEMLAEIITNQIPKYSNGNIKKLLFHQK
Sequence of Peroxisome proliferator-activated receptor alpha (Homo sapiens) (Q07869 whole entry, looked up): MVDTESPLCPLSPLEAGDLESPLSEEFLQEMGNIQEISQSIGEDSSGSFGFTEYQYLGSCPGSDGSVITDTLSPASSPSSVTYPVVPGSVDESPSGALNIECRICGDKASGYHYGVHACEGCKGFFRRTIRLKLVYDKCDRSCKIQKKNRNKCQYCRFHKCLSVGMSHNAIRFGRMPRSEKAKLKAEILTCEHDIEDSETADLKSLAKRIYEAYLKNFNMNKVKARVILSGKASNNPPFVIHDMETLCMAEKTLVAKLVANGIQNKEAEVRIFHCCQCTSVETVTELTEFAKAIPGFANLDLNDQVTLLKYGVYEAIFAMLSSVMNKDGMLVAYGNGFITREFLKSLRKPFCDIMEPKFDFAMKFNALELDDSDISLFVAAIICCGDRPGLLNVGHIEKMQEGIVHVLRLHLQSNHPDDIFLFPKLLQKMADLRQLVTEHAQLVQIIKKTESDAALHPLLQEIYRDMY
Sequence of Peroxisome proliferator-activated receptor delta (Homo sapiens) (Q03181 whole entry, looked up): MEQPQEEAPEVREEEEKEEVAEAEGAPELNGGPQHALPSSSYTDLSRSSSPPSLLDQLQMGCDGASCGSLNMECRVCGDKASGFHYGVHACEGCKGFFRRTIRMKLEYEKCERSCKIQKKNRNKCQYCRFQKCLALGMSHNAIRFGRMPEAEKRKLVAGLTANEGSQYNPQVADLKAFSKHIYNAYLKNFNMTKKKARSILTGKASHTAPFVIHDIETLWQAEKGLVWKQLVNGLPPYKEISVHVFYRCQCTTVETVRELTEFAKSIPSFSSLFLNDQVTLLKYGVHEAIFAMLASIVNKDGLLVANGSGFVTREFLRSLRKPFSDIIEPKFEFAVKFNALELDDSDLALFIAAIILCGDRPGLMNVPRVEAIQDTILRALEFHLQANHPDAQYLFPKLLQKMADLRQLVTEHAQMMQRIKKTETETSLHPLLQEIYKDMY
Sequence of Estrogen receptor (Homo sapiens) (P03372 whole entry, looked up): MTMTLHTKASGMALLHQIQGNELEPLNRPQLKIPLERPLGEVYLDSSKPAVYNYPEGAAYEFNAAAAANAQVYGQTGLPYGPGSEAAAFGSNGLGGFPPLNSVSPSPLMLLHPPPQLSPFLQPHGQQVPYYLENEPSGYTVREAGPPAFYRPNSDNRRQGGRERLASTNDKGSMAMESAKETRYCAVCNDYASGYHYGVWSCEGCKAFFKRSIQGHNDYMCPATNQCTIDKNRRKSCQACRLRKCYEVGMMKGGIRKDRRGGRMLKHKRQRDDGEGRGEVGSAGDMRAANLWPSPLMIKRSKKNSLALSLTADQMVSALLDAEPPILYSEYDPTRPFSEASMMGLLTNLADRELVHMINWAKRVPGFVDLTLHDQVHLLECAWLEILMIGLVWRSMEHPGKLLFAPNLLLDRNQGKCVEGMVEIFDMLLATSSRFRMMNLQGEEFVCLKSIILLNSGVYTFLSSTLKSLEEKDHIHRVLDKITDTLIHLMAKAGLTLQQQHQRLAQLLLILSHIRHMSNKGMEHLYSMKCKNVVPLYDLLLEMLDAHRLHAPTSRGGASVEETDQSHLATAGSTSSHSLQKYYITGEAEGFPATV
Sequence of Retinoic acid receptor RXR-alpha (Homo sapiens) (P19793 whole entry, looked up): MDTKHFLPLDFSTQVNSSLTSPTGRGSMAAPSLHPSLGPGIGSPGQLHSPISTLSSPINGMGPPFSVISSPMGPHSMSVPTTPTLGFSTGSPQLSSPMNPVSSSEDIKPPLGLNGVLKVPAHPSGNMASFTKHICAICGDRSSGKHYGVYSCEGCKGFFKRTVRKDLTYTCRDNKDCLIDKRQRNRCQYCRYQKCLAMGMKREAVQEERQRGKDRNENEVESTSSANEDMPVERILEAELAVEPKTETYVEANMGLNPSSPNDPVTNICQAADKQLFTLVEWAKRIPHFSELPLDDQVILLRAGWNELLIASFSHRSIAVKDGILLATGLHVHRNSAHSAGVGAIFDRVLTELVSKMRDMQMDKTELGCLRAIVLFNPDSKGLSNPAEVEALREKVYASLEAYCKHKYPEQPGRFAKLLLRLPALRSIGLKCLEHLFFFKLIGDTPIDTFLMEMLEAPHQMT
Sequence of Nuclear receptor subfamily 1 group I member 2 (Rattus norvegicus) (Q9R1A7 whole entry, looked up): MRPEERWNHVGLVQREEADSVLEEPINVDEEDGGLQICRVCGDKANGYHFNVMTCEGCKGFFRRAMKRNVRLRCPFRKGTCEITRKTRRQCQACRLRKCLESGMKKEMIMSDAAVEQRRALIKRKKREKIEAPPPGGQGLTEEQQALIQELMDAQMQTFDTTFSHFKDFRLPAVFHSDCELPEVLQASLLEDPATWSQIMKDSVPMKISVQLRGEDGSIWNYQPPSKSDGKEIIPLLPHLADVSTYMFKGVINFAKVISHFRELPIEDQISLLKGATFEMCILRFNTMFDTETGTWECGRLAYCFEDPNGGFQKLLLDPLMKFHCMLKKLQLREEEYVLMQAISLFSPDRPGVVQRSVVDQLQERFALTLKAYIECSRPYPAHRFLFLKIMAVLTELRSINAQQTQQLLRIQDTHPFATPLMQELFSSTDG

Take `Cc1[nH]c(=O)n(C(C)(C)C)c(=O)c1Cl`: the Potency result in assay [1], in [2], in [3], in assay [7] and in assay [10] was “inactive” in each case. For the same compound, in [4], the activity change % (negative = inhibition) was 8.21% (inactive). For the same compound, the activation in assay [5] is 0.775% (inactive). Also, the max response in assay [6] was -1.56% (inactive); in assay [8], 0.82% (inactive); in assay [9] it was -5.92% (inactive); in assay [11], 0.145% (inactive).

For `C#CCN1C(=O)COc2cc(F)c(N3C(=O)C4=C(CCCC4)C3=O)cc21`, the Potency result in assay [1], in assay [13], in [2], in assay [3], in assay [15] and in [7] was “inactive” in each case. In addition, the Potency result in assay [10] was “inactive”. Further, the activation in [12] is -6.94% (inactive); in assay [5], 0.764% (inactive). Besides, the compound was classed as inactive in [14]. For the same compound, the max response is 5.82% in assay [16]; -8.58% (inactive) in assay [17]; -2.95% (inactive) in assay [6]; -24.6% (inactive) in assay [8]; -11.7% (inactive) in [9]; 6.57% (inactive) in assay [11]. In addition, the activity change % (negative = inhibition) in [4] is -4.79% (inactive).

On to `CCNc1nc(Cl)nc(NC(C)(C)C)n1`, for which the Potency result in [1], in assay [13], in [19], in assay [2], in [15] and in assay [7] was “inactive” each time. Further, the Potency result in assay [10] is “inactive”. For the same compound, the compound was called inactive in assay [14]. The max response is 33.2% in [18]; 0.909% (inactive) in [6]; -4.66% (inactive) in assay [8]; -13.7% (inactive) in assay [9]; 4.19% (inactive) in assay [11]. The activity change % (negative = inhibition) in assay [4] is -28% (inactive). For the same compound, the activation in assay [5] is 6.82% (inactive).

Regarding `Nc1c(Cl)c(F)nc(OCC(=O)O)c1Cl`, the Potency entry in [1], in assay [13], in [2], in assay [3], in [7] and in [10] was “inactive” in each case. For the same compound, the activation is -4.31% (inactive) in [12], 0.955% (inactive) in assay [20] and 1.14% (inactive) in assay [5]. Moreover, the max response in assay [16] is -12.1%; in [17], -9.36% (inactive); in assay [6] it was 0.318% (inactive); in assay [8], 1.18% (inactive); in [9], 4.54% (inactive); in assay [11], -2.68% (inactive). Moreover, in assay [4], the activity change % (negative = inhibition) is 11.1% (inactive).

In the case of `CC1(C)CC/C(=C\c2ccc(Cl)cc2)C1(O)Cn1cncn1` (stereo not given), the Potency entry in assay [1], in [13], in [2], in [3], in assay [15] and in assay [10] was “inactive” throughout. For the same compound, the activation in assay [12] was -0.523% (inactive); in [20], -1.43% (inactive); in [5], 7.02% (inactive). Further, the outcome in [14] was inactive. Moreover, the max response in assay [16] is 5.05%; in assay [17], -37.6% (inactive); in assay [6], 0.489% (inactive); in assay [8] it was -5.93% (inactive); in [9] it was -11.5% (inactive); in assay [11], 12.5% (inactive). Also, in [4], the activity change % (negative = inhibition) is -0.512% (inactive).

Take `O=[N+]([O-])c1ccc(Cl)c([N+](=O)[O-])c1`: the Potency entry in assay [1] and in [7] was “inactive” each time. Further, the activation in assay [12] was 0.437% (inactive); in assay [5], -11.5% (inactive). Further, the result in [14] was inactive. In addition, the max response in assay [6] was -3.79% (inactive); in assay [11] it was -13.5% (inactive). Besides, the Potency in assay [8] was 44.7 µM (active); in assay [9], 50.1 µM (active).

The record behind these values is PubChem BioAssay (NCATS).
